The source of these data is ChEMBL document CHEMBL4513216, “Probing the Open Global Health Chemical Diversity Library for Multistage-Active Starting Points for Next-Generation Antimalarials” (ACS Infect Dis, 2020).

SMILES strings stand for the structures. The campaign covered roughly 65,000 compounds. About 2,100 (3.2%) showed an effect of 50% or more. The median lay at about -52%. The sample as a whole holds a higher share of strong results than the screen did.

This experiment concerns Plasmodium falciparum. Description: Screen against P. falciparum Asexual Blood Stage (ABS), at 5uM. The conditions noted are these: tested at 5 uM. Type of experiment: functional, Dd2.
Take `COCCN(CCOC)C(=O)c1cn(C(C)(C)C)c2ncccc12`: the INHIBITION is recorded as -81.6%. To `Cn1cc(CN2CCCC(CCc3ccc(F)cc3F)C2)cn1` (stereo not given) belongs 89.3%; to `CS(=O)(=O)N1CCC(Nc2ccc(C#N)c(C(F)(F)F)c2)CC1`, -14.2%; to `COCCCN1CCCCC12CC(=O)N(Cc1ccccn1)C2` (stereo not given), -98.8%. The value for `Cc1cc(C)n2nc(C(=O)N[C@H]3C[C@H]4CN(C)CCN4C3)cc2n1` was -13.9%; that for `CC(C)N(C)Cc1cncc2c1CCN(Cc1ccoc1)C2` was -19.3%. The value for `NCCn1nc(C2CCN(Cc3ccccc3)C2)c2nccnc21` (stereo not given) was 80.4%; that for `CC(C)CCC(=O)N1CCC2(CC1)OCCO2` was -8.85%.

For the compound `O=C1CC[C@@H]2[C@@H](CCN2Cc2ccncc2)N1c1ccccc1`, the INHIBITION is -11.8%.

In the case of `CCCNc1cc(-c2c[nH]nc2C2CCN(C(=O)C3CCC3)C2)ccn1` (stereo not given), the INHIBITION was 92.5%. The value for `O=C1CSC(c2ccc3c(c2)OCO3)c2cn[nH]c2N1` (stereo not given) was -10.6%; that for `COC(=O)C(CO)NC(=O)c1cn(Cc2ccccc2F)nn1` (stereo not given) was -19.2%; that for `N#Cc1cnc2ccccc2c1N1CCNCC1` was -3.53%.

For the compound `CCN1CCC2(CC1)CC(Nc1ncccn1)CO2` (stereo not given), the INHIBITION came out at -11%.

Turning to `Cc1nc(CC(=O)N(CCN2CCOCC2)Cc2ccco2)c(C)s1`, the INHIBITION is reported as -135%. To `c1ccc(OC[C@]23COC[C@H]2CN(C2CCOCC2)C3)nc1` belongs 2.04%. Consider `O=C(C1CCOC1)N1CCC2(CCCNC2)CC1` (stereo not given), for which the INHIBITION is 0.28%. The value for `c1csc(CN2C[C@@H]3COC[C@]3(COCc3ccncc3)C2)c1` was -42.6%; that for `c1cncc(CN2CCCC3(COCCN(c4nccs4)C3)C2)c1` (stereo not given) was 10.9%; that for `COc1ccccc1CN1CCC(c2nn(CCN)c3nccnc23)C1` (stereo not given) was 75.5%.

Regarding `O=C1CC[C@H]2[C@@H](CCN2Cc2ccco2)N1`, the INHIBITION was -46.7%. In the case of `Cc1ccc(CN2C[C@H]3OC(=O)N(Cc4ccccn4)[C@H]3C2)o1`, the INHIBITION was -74.6%. To `Cc1cc(CN2CCN(C(=O)Cc3ccccc3F)CC2)on1` belongs -206%. The value for `CCN1CCC2(CC1)CN(CCO)c1ccccc12` was -30.2%. The value for `O=C(Nc1ccccc1)C1=NOC2(CCNCC2)C1` was -53.9%. For `CCc1c(C)[nH]c(C2(N)CCCCC2)nc1=O`, the INHIBITION amounted to -26.9%. The value for `Cc1ccc(CN2CCO[C@@H]3[C@@H](OCc4cccnc4)CC[C@@H]32)o1` was -89.9%; that for `c1cnc(NCc2cncc3c2CCN(CC2CC2)C3)nc1` was -95%.

`COc1ccc(C(=O)C2CCCN(Cc3ccccc3O)C2)c(OC)c1` (stereo not given): the INHIBITION is recorded as -55.9%. `CNc1cc(C)nc(N2Cc3cnn(Cc4ccc(F)cc4)c3C2)n1`: the INHIBITION is listed as 91.9%.

For `c1ccc(O[C@@H]2CC[C@H]3[C@H]2OCCN3CC2CCOCC2)nc1`, the INHIBITION is given as -83.6%.

Consider `Cc1cccc(CN2CC[C@H]3C[C@@H](C)O[C@@H]3C2)n1`, for which the INHIBITION is recorded as -46.7%. To `c1cc(CN2C[C@@H]3COC[C@]3(COCC3CC3)C2)ccn1` belongs -11.9%; to `Cc1cnc(N2CCCC3(CCCN(C)C3)C2)nc1` (stereo not given), -9.73%. The value for `CN1C(=O)CCC12CCCN(Cc1nccs1)C2` (stereo not given) was -74.2%; that for `O=C(Nc1cccnc1)[C@H]1CN(Cc2nccs2)C[C@H]2OCC[C@@H]12` was -93.3%.

Consider `CCc1ccc(CNCC2CCN(CCO)CC2)cc1`, for which the INHIBITION came to 84.2%. With `CN1CCN(Cc2cccnc2)C(=O)C12CCN(S(C)(=O)=O)CC2`, the INHIBITION stood at -18.9%. As to `Cc1ccc(CC(=O)N2CCN(CC(O)c3ccccc3)CC2)cn1` (stereo not given), the INHIBITION is -130%. To `O=C(c1c[nH]cn1)N1CCC(F)(F)C2(CCN(c3cccc(F)c3)C2)C1` (stereo not given) belongs 86.2%. The value for `O=S(=O)(c1ccc(Cl)cc1)N1C[C@@H]2CCN[C@@H]2C1` was 82%; that for `Cc1c(C(C)NC2CCN(C(C)C)CC2)cnn1-c1ccc(F)cc1F` (stereo not given) was 79.9%; that for `Cc1ccc(CN2CCC3(CC2)C(=O)Nc2ccccc23)s1` was 46.9%.

As to `OC[C@@H]1[C@H]2CN(c3ccccn3)CCN2C[C@H]1c1ccccc1`, the INHIBITION was determined as 41.3%. The value for `CN1CCCC1CNC(=O)CCCOc1cccc(Br)c1` (stereo not given) was 71.7%. To `O=C1Nc2ccccc2CC12CCCN2Cc1ccccn1` (stereo not given) belongs -60.5%.

`CCc1ocnc1C(=O)N1CCC2(CC1)OCC(C)O2` (stereo not given): the INHIBITION is given as -79.3%. The value for `Cc1noc(C)c1CN1CC[C@H]2[C@H]1CCN2CC1CCOCC1` was -92%; that for `COCCN1CCc2cc(C(=O)NC(C)C)c(NCC(C)C)nc2CC1` was 78.9%.

`Cc1cc(CNC(C)Cn2cncn2)ccc1Br` (stereo not given): the INHIBITION was -29.8%. On to `NC(CC1CCCCC1)c1ccccc1` (stereo not given), for which the INHIBITION is 55.4%. The value for `Cc1nn(C)c2nc(N3CCCCC3c3cccnc3)sc12` (stereo not given) was -114%. The value for `Cc1cccc(CN2C(=O)CC[C@H]3[C@@H]2CCN3CC(=O)N(C)C)n1` was -71%; that for `CCC1CN(CC(=O)NCCN2CCCCC2)c2ccccc2S1` (stereo not given) was 72.3%. The value for `Cc1ccc(CNCCC(O)(c2nccn2C)C(F)(F)F)o1` (stereo not given) was 73.2%; that for `Cc1cc(CN2CC[C@H]3C[C@H](C(=O)N(C)C)O[C@@H]3C2)no1` was -20.9%.

With `Cc1ccc(CN2CCC3(CC2)CCN(Cc2ccco2)CC3)cc1`, the INHIBITION is recorded as 91.7%.

Turning to `CN1CCO[C@@H]2CN(S(=O)(=O)c3cccnc3)C[C@@H]2C1`, the INHIBITION was -79%. To `O=C(CCN1CCCC1c1cccc2c1OCCO2)N1CCCCC1` (stereo not given) belongs 73.2%. To `Cc1ccc(NC(=O)NC(C)c2nc[nH]n2)cc1Cl` (stereo not given) belongs -107%; to `CN(C)[C@@H]1CN(C(=O)COc2cccc(F)c2)C[C@H]1O`, -21.2%; to `Cc1nc(CN2C[C@@H]3CN(C(=O)c4ccncc4)C[C@@H]3C2)cs1`, -67.5%. For the compound `Cc1cc2n(n1)CC(CNC1CCN(Cc3ccccc3C)CC1)CN2` (stereo not given), the INHIBITION was found to be 71%. To `Cn1cc(CN2CCC[C@]3(C[C@@H](Oc4ccccn4)CO3)C2)cn1` belongs -29.6%; to `O=C1N(c2ccsc2)CCC12CCCN(Cc1cccnc1)C2` (stereo not given), -28.4%.
